Compound activity (PubChem BioAssay)
Shown are actives, neighbours in structure and some others; about 2.8% of the full set was active somewhere.
HSP90 refold inh – HSP90 inhibitors, primary screen, cell lysate, luminescence. Heat shock protein HSP 90 (rabbit reticulocyte lysate; luciferase refolding). Rabbit reticulocyte lysate, luciferase refolding luminescence, 3 h. inhibition, % at 5.6 µM. 290,000 compounds, 0.91% hits. AID 1789, 2009;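 active = inhibition above the screen-wide mean plus 3 SD, computed separately per campaign, cut at about 16% in these data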;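 also: 0% = DMSO wells and 100% = 60 µM geldanamycin wells; inhibitors lower the luminescence because luciferase stays unfolded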
SENP8 block-1 – SENP8 protease inhibitors, primary screen, biochemical, luminescence; 330,000 compounds, 1.2% hits; Sentrin-specific protease 8 (Homo sapiens), Q96LD8; inhibition, % at 10 µM; AID 2540, 2010; purified SENP8, Z-RLRGG-aminoluciferin cleavage; in the data active = inhibition above about 50%
Target sequence (Q96LD8 whole entry, looked up): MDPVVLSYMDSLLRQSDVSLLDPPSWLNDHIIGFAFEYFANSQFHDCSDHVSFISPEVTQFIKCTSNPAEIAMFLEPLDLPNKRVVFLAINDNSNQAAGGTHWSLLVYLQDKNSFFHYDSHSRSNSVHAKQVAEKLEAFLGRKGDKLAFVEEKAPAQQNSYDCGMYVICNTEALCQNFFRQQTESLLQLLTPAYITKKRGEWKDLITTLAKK
SENP6 inh – SENP6 protease inhibitors, primary screen, biochemical, luminescence, uHTS; Sentrin-specific protease 6 (Homo sapiens), Q9GZR1; Recombinant SENP6 catalytic domain, aminoluciferin luminescence; inhibition, % at 10 µM; 330,000 compounds, 1.8% hits; AID 2599, 2010;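 active = inhibition above about 50% at the single tested dose, limit read from the data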;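 also: plate controls were DMSO wells with enzyme for no effect and DMSO wells lacking enzyme for full effect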
Target sequence (Q9GZR1 628-1112 limits assumed): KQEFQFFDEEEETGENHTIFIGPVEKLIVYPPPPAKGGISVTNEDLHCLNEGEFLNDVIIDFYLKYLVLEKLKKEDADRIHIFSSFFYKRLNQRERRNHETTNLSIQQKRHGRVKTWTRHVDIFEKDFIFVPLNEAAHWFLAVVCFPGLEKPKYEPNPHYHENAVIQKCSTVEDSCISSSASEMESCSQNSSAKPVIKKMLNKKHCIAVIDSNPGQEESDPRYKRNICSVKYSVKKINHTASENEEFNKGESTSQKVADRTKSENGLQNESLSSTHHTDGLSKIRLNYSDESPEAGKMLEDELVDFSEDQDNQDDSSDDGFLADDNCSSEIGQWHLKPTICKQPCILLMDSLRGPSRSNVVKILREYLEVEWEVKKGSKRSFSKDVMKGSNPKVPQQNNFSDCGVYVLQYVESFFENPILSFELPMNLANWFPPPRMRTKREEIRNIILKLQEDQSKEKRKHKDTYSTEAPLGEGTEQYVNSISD
SENP7 inh – SENP7 protease inhibitors, primary screen, biochemical, luminescence, uHTS; Sentrin-specific protease 7 (Homo sapiens), Q9BQF6; inhibition, % at 5 µM; recombinant SENP7, Z-RLRGG-aminoluciferin luminescence, 40 min; 330,000 compounds, 1.5% hits; AID 434973, 2010;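 active = inhibition above about 50% at the single test dose, limit read from the data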;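 also: plate controls were DMSO with enzyme for no effect and no enzyme buffer wells for full effect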
SENP8 block-2 – human SENP8 protease inhibitors, primary screen, biochemical, fluorescence, Nedd8 protein substrate, uHTS; recombinant SENP8; 360,000 compounds, 0.64% hits; AID 602440, 2012; Sentrin-specific protease 8 (Homo sapiens), Q96LD8; inhibition, % at 20 µM; in the data active = inhibition mostly above about 40%, no sharp cut-off; inactive = mostly below about 27%
HSP90 confirm – HSP90 inhibitors, confirmation, cell lysate, luminescence | shares compounds with HSP90 refold inh | rabbit reticulocyte lysate, luciferase refolding luminescence, 3 h | inhibition, % at 5.9 µM | 2,300 compounds, 64% hits | AID 1846, 2009; in the data active = inhibition above about 18%;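 also: 0% = vehicle wells and 100% = reference inhibitor wells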
luciferase ctr – firefly luciferase inhibitors, HSP90 counter-screen, confirmation, artefact control for HSP90 inhibitor project, biochemical, luminescence, triplicate. shares compounds with HSP90 refold inh. purified native firefly luciferase. 2,300 compounds, 48% hits. inhibition, % at 5.9 µM. AID 1847, 2009;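 active = inhibition above the mean inhibition of all tested sample wells plus 3 SD, cut at about 10% in these data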;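 also: 0% = DMSO with luciferase and 100% = wells lacking luciferase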
Numbers without * were called inactive; i = inactive; x = no result shown.

SMILES | HSP90 refold inh | SENP8 block-1 | SENP6 inh | SENP7 inh | SENP8 block-2 | HSP90 confirm | luciferase ctr
COc1ccc(C(=O)CSc2ccccc2C(=O)O)cc1 | 31.8* | 15.8 | 42.7 | 18.4 | 16.7 | 32.4* | -6.6
CCC(=O)N(C)/C=C1\Sc2ccccc2C1=O | 26.1* | -17.4 | -7.4 | -4.2 | -133.8 | -9.9 | -25.1
C#CCOCCOCCOCCNc1nc(N2CCN(C(=O)[C@H]([C@@H](C)CC)n3cc([C@@H](N)Cc4ccc(O)cc4)nn3)CC2)nc(N2CCN(C(=O)[C@H](Cc3cc4ccccc4[nH]3)n3cc([C@@H](N)C(C)CC)nn3)CC2)n1 (stereo partly specified) | 18.8* | 1.0 | -20.9 | -7.2 | x | 9.7 | -9.7
COC(=O)C1=CO[C@@H](O[C@@H]2OC(CO)[C@@H](O)[C@@H](O)[C@@H]2O)C2C1CC[C@]2(C)O (stereo partly specified) | x | -7.1 | 2.0 | -4.3 | 30.4 | x | x
O=c1ccc2cc3c([nH]c4ccc(Br)cc43)oc-2c1O | -3.1 | 0.1 | 32.0 | 16.5 | 101.0* | x | x
O=C(NN1C(=O)/C(=C\c2ccc(O)c([N+](=O)[O-])c2)SC1=S)c1ccccc1Cl | 1.0 | -8.7 | -11.0 | 2.5 | 67.7* | x | x
Cc1[nH]n(-c2ccccc2)c(=O)c1C(c1ccccc1C(=O)O)c1c(C)[nH]n(-c2ccccc2)c1=O | 3.4 | 5.8 | 16.9 | 4.2 | 17.9 | x | x
Cc1c(N(C)S(=O)(=O)c2ccc(Cl)c(C(=O)NCC3CCCO3)c2)c(=O)n(-c2ccccc2)n1C (stereo unspecified) | x | x | x | x | 1.6 | x | x
O=C(O)c1ccc(-c2nc(-c3cccc(C(F)(F)F)c3)cs2)cc1 | 2.1 | x | x | x | -62.5 | x | x
Cc1cc(C(=O)N/N=C/c2cccn2C)n[nH]1 | -0.1 | -10.3 | -23.4 | -7.3 | 3.4 | x | x
Cc1ccc(S(=O)(=O)NCc2ccncc2)cc1C | 30.0* | -4.1 | -15.5 | -9.7 | 5.1 | -1.4 | -4.1
O=C(O)c1cc(-c2ccccc2)n[nH]1 | -7.4 | -15.4 | -17.2 | -10.7 | 24.2 | x | x
c1ccc(-c2cc3c(-n4cccc4)ncnc3o2)cc1 | 17.2* | 3.5 | 13.1 | 2.6 | -414.4 | -4.3 | -15.9
Cc1c(OCc2ccccc2)c(=O)ccn1Cc1ccccc1 | 19.5* | 0.3 | -6.6 | 4.0 | 15.9 | -7.0 | -17.0
CC(=Nc1ccccc1)C1=C(O)COC1=O | 0.6 | 1.3 | -17.5 | 2.4 | 10.3 | x | x
CCOC(=O)c1ccc(S(=O)(=O)NNC(=O)c2ccc3c(c2)nc(C)n3CC)cc1 | -0.1 | -2.5 | -10.9 | 3.5 | 3.6 | x | x
Cc1ccccc1-n1c(C)cc(/C=N/Nc2ccc([N+](=O)[O-])cn2)c1C | 1.7 | -7.3 | -10.1 | 4.4 | 60.5* | x | x
CCCC(=O)NC(c1ccccc1)c1ccc2cccnc2c1O (stereo unspecified) | 20.5* | 23.7 | -9.3 | 0.9 | 11.1 | 18.4* | -2.8
COC(=O)CSc1nnc2n(-c3ccc(OC)cc3)c(=O)c3c4c(sc3n12)CCCCC4 | 5.3 | -2.1 | -12.5 | -0.4 | 16.6 | x | x
CC1=NN(c2ccccc2)C(=O)/C1=C\N(O)c1ccccc1 | 41.0* | 6.7 | 25.1 | 35.8 | 75.8* | 79.7* | -17.4
CSc1ccc(Cl)c(C(=O)Nc2ccc(Cl)cn2)c1 | 2.9 | -6.9 | -12.1 | -6.1 | 6.7 | x | x
COc1ccc(C(=O)Nc2nnc(SCC(=O)NC3CC3)s2)cc1 | 22.5* | 12.3 | -3.2 | 29.8 | -8.1 | 28.6* | 16.1*
C/C(CC(=O)Nc1ccccn1)=N\NC(=O)Cc1cccc2ccccc12 | 1.7 | -1.1 | -16.2 | 3.2 | 8.8 | x | x
Cc1cc(C)cc(Nc2ccc(C(=O)O)cc2N)c1 | 23.3* | 0.3 | 1.6 | 1.2 | -475.7 | 1.0 | -18.0
O=C(Nc1nc(-c2ccco2)c(-c2ccco2)s1)c1cnccn1 | x | -10.0 | -115.1 | -21.1 | x | x | x
SMILES | HSP90 refold inh | SENP8 block-1 | SENP6 inh | SENP7 inh | SENP8 block-2 | HSP90 confirm | luciferase ctr
Cn1cc(C=CC(=O)O)c2nccnc21 | x | x | x | x | 13.1 | x | x
COc1ccc(C(=O)Cn2cc([N+](=O)[O-])nc2C)cc1 | 2.3 | 4.0 | -0.5 | -0.2 | 3.0 | x | x
C/C(=N/Nc1ccc(C(=O)O)cc1)c1ccc2c(c1)Nc1ccccc1S2 | x | x | x | x | -492.0 | x | x
O=C(c1ccc(Cl)c(S(=O)(=O)Nc2ccccc2C(=O)N2CCc3ccccc3C2)c1)N1CCc2ccccc2C1 | 3.9 | -5.8 | -4.2 | 5.3 | 23.0 | x | x
COCc1cc(C)nc(SCC[N+](C)(C)CC(=O)Nc2cccc(C)c2)c1C#N | 0.8 | -7.3 | -15.5 | -5.4 | 14.7 | x | x
CCN(CC)c1ccc(C2Nc3cccc4cccc(c34)N2)cc1 | 57.0* | -18.1 | 10.3 | 14.2 | -23.0 | 1.7 | -6.8
Cc1cc(C)c(OCCCCn2cnc3ccccc3c2=O)c(C)c1 | 0.7 | 1.3 | 16.6 | 3.9 | 11.2 | x | x
Cc1nc(C)c(C(=O)Nc2ccc(Oc3ccccc3)cc2)o1 | 4.0 | 11.8 | -11.1 | 4.5 | 5.7 | x | x
Cn1cccc1-c1cc(C(=O)N/N=C/c2ccc(Cl)cc2)[nH]n1 | 19.1* | 3.1 | -16.3 | -2.5 | 11.0 | 2.4 | -5.1
CC1=C(C(=O)NCc2ccc3c(c2)OCO3)C2(CCC(C)CC2)OC1=O (stereo unspecified) | 57.5* | -0.3 | -12.5 | -6.0 | 8.6 | -6.7 | -10.2
O=C(Nc1ccc(N2CCCC(O)C2)cc1)c1snc2c(=O)[nH]cnc12 (stereo unspecified) | 18.6* | -1.2 | -9.2 | -4.3 | 5.5 | 15.1 | -3.9
CC(=O)NCc1nc2ccccc2n1Cc1ccccc1F | 1.3 | 3.3 | 1.4 | 2.2 | 12.9 | x | x
CCOc1ccc(N(CC(=O)N2CCCCCC2)S(=O)(=O)c2ccc(F)cc2)cc1 | 35.0* | -14.3 | -22.1 | -11.7 | 3.4 | -4.5 | -7.2
O=C(Nc1ccccc1)C1=C[C@@H](C2CCCCC2)C[C@@H](OCCCCO)O1 | 25.9* | -1.5 | -12.3 | 3.4 | 5.6 | 35.5* | 27.5*
CNC(=O)/C(C#N)=c1\s/c(=C/C(=O)OC)c(=O)n1-c1ccccc1 | -0.1 | -2.4 | -12.1 | -12.5 | 8.1 | x | x
O=C(Nc1nnc(-c2ccc(F)cc2)s1)c1ccco1 | 50.5* | -0.2 | 2.1 | 2.4 | -163.8 | -3.6 | -14.0
Fc1cccc(/C=N/Nc2nc3ccccc3[nH]2)c1 | 3.9 | -13.6 | -11.9 | 6.5 | x | x | x
CCOc1ccc(OCc2cccc(C(=O)N/N=C/c3cccnc3)c2)cc1 | 31.1* | -14.0 | -20.8 | -5.2 | 1.9 | 23.2* | -4.0
CC(=O)N/C(=C\c1ccc(F)cc1)C(=O)NC(C(=O)O)C(C)C (stereo unspecified) | -0.4 | 5.0 | -13.4 | -1.0 | 5.0 | x | x
CC1=NN(c2ccccc2)C(=O)/C1=C/c1cccs1 | 1.4 | -0.7 | 9.1 | 18.7 | 15.5 | x | x
CCCn1c(CNC(=O)Cc2ccccc2)nc2ccccc21 | -1.6 | -6.2 | -9.3 | 4.7 | 15.3 | x | x
